Hit rate of the full screen: of about 5,500 compounds, about 2,000 (36%) were called active. Inconclusive results (about 18%) are left out. The list shows a part of the results. Values without a mark were called inactive. Cut-off read from the data, not from the text of the source: active = normalized growth mostly below about 0.91 (no sharp cut-off); inconclusive = no clear call, values can overlap the other calls; inactive = mostly above about 0.92.
Test: chemical genetic growth profiling, strain panel (AID 1159580);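 note: tested at 20 µM; growth read once vehicle control cultures reached saturation at 30 °C; 1 = growth at the plate median or of vehicle wells; lower values mean less growth of the strain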
Conditions: S. cerevisiae deletion strains, growth OD
[1] = locus YAL040C, strain CLN3, hits give low values
[2] = locus YCL061C, strain MRC1 (second series), hits give low values
[3] = locus YDR363W, strain ESC2, hits give low values
[4] = locus YER002W, strain NOP16, hits give low values
[5] = locus YNL197C, strain WHI3, hits give low values
[6] = locus YNL224C, strain SQS1, hits give low values
[7] = locus YNL322C, strain KRE1, hits give low values
[8] = locus YOR083W, strain WHI5 (second series), hits give low values

## OC1(c2ccc(Cl)c(C(F)(F)F)c2)CCN(CCCC(c2ccc(F)cc2)c2ccc(F)cc2)CC1
Locus YAL021C, strain ccr4, hits give low values
  normalized growth: 0.0667 (active)
Locus YAL026C, strain drs2, hits give low values
  normalized growth: 0.0627 (active)
Locus YAL030W, strain snc1, hits give low values
  normalized growth: 0.0597 (active)
Locus YBL061C, strain skt5, hits give low values
  normalized growth: 0.0677 (active)
Locus YBR009C, strain hhf1, hits give low values
  normalized growth: 0.0608 (active)
Locus YBR023C, strain chs3, hits give low values
  normalized growth: 0.0682 (active)
Locus YBR171W, strain sec66, hits give low values
  normalized growth: 0.0917 (active)
Locus YBR231C, strain swc5, hits give low values
  normalized growth: 0.0658 (active)
Locus YBR279W, strain paf1, hits give low values
  normalized growth: 0.218 (active)
Locus YCL011C, strain gbp2, hits give low values
  normalized growth: 0.0588 (active)
Locus YCL016C, strain dcc1, hits give low values
  normalized growth: 0.0739 (active)
Locus YCL061C, strain MRC1, hits give low values
  normalized growth: 0.394 (active)
Locus YCL069W, strain vba3, hits give low values
  normalized growth: 0.101 (active)
Locus YCR088W, strain abp1, hits give low values
  normalized growth: 0.0838 (active)
Locus YDL005C, strain med2, hits give low values
  normalized growth: 0.0778 (active)
Locus YDL040C, strain nat1, hits give low values
  normalized growth: 0.109 (active)
Locus YDR001C, strain nth1, hits give low values
  normalized growth: 0.0892 (active)
Locus YDR069C, strain doa4, hits give low values
  normalized growth: 0.0704 (active)
Locus YDR137W, strain rgp1, hits give low values
  normalized growth: 0.111 (active)
Locus YDR159W, strain sac3, hits give low values
  normalized growth: 0.0866 (active)
Locus YDR195W, strain ref2
  normalized growth: 0.0989 (active)
Locus YDR297W, strain sur2, hits give low values
  normalized growth: 0.0586 (active)
Locus YDR334W, strain swr1, hits give low values
  normalized growth: 0.0861 (active)
Locus YDR335W, strain msn5, hits give low values
  normalized growth: 0.0657 (active)
Locus YDR392W, strain spt3, hits give low values
  normalized growth: 0.0888 (active)
Locus YEL003W, strain gim4, hits give low values
  normalized growth: 0.0558 (active)
Locus YEL037C, strain rad23, hits give low values
  normalized growth: 0.0879 (active)
Locus YEL061C, strain CIN8 (second series), hits give low values
  normalized growth: 0.0952 (active)
Locus YER015W, strain faa2, hits give low values
  normalized growth: 0.0667 (active)
Locus YER016W, strain bim1, hits give low values
  normalized growth: 0.0765 (active)
Locus YER111C, strain swi4, hits give low values
  normalized growth: 0.14 (active)
Locus YER155C, strain BEM2 (second series), hits give low values
  normalized growth: 0.468 (active)
Locus YFR010W, strain ubp6, hits give low values
  normalized growth: 0.0981 (active)
Locus YGL167C, strain pmr1, hits give low values
  normalized growth: 0.0793 (active)
Locus YGL173C, strain kem1, hits give low values
  normalized growth: 0.0739 (active)
Locus YGL227W, strain vid30, hits give low values
  normalized growth: 0.188 (active)
Locus YGL240W, strain doc1, hits give low values
  normalized growth: 0.317 (active)
Locus YGL253W, strain hxk2, hits give low values
  normalized growth: 0.0755 (active)
Locus YHR013C, strain ard1, hits give low values
  normalized growth: 0.148 (active)
Locus YHR027C, strain rpn1, hits give low values
  normalized growth: 0.067 (active)
Locus YHR030C, strain SLT2, hits give low values
  normalized growth: 0.952
Locus YHR079C, strain IRE1, hits give low values
  normalized growth: 0.965
Locus YHR142W, strain chs7, hits give low values
  normalized growth: 0.0949 (active)
Locus YJL092W, strain hpr5, hits give low values
  normalized growth: 0.105 (active)
Locus YJL095W, strain BCK1 (second series), hits give low values
  normalized growth: 0.0578 (active)
Locus YJL095W, strain BCK1, hits give low values
  normalized growth: 0.972
Locus YJL115W, strain asf1, hits give low values
  normalized growth: 0.485 (active)
Locus YJL129C, strain trk1, hits give low values
  normalized growth: 0.0811 (active)
Locus YJL154C, strain vps35, hits give low values
  normalized growth: 0.0686 (active)
Locus YJL164C, strain tpk1, hits give low values
  normalized growth: 0.0638 (active)
Locus YJL166W, strain qcr8, hits give low values
  normalized growth: 0.0607 (active)
Locus YJR066W, strain TOR1, hits give low values
  normalized growth: 0.931
Locus YKL160W, strain elf1, hits give low values
  normalized growth: 0.348 (active)
Locus YKR026C, strain gcn3, hits give low values
  normalized growth: 0.132 (active)
Locus YKR091W, strain srl3, hits give low values
  normalized growth: 0.0942 (active)
Locus YLL001W, strain dnm1, hits give low values
  normalized growth: 0.0836 (active)
Locus YLL026W, hits give low values
  normalized growth: 0.0586 (active)
Locus YLL041C, strain sdh2, hits give low values
  normalized growth: 0.0615 (active)
Locus YLR027C, strain aat2, hits give low values
  normalized growth: 0.0571 (active)
Locus YLR113W, strain HOG1, hits give low values
  normalized growth: 0.946
Locus YLR221C, strain rsa3, hits give low values
  normalized growth: 0.061 (active)
Locus YLR258W, strain gsy2, hits give low values
  normalized growth: 0.0676 (active)
Locus YLR262C, strain YPT6 (second series), hits give low values
  normalized growth: 0.0931 (active)
Locus YLR320W, strain mms22, hits give low values
  normalized growth: 0.141 (active)
Locus YLR342W, strain FKS1, hits give low values
  normalized growth: 0.0657 (active)
Locus YLR357W, strain rsc2, hits give low values
  normalized growth: 0.321 (active)
Locus YLR370C, strain arc18, hits give low values
  normalized growth: 0.0708 (active)
Locus YLR384C, strain iki3, hits give low values
  normalized growth: 0.127 (active)
Locus YML120C, strain ndi1, hits give low values
  normalized growth: 0.057 (active)
Locus YMR058W, strain fet3, hits give low values
  normalized growth: 0.0807 (active)
Locus YMR125W, strain sto1, hits give low values
  normalized growth: 0.164 (active)
Locus YMR129W, hits give low values
  normalized growth: 0.0603 (active)
Locus YMR205C, strain PFK2, hits give low values
  normalized growth: 0.0884 (active)
Locus YMR231W, strain pep5, hits give low values
  normalized growth: 0.0664 (active)
Locus YNL071W, strain lat1, hits give low values
  normalized growth: 0.0627 (active)
Locus YNL183C, strain NPR1, hits give low values
  normalized growth: 0.935
Locus YNL209W, strain ssb2, hits give low values
  normalized growth: 0.0684 (active)
Locus YNL248C, strain rpa49, hits give low values
  normalized growth: 0.196 (active)
Locus YNL322C, strain KRE1 (second series), hits give low values
  normalized growth: 0.479 (active)
Locus YNR049C, strain mso1, hits give low values
  normalized growth: 0.12 (active)
Locus YOR001W, strain rrp6, hits give low values
  normalized growth: 0.0677 (active)
Locus YOR070C, strain gyp1, hits give low values
  normalized growth: 0.0739 (active)
Locus YOR080W, strain dia2, hits give low values
  normalized growth: 0.196 (active)
Locus YOR083W, strain WHI5, hits give low values
  normalized growth: 0.0883 (active)
Locus YOR106W, strain vam3, hits give low values
  normalized growth: 0.0691 (active)
Locus YOR231W, strain MKK1, hits give low values
  normalized growth: 0.981
Locus YOR265W, strain rbl2, hits give low values
  normalized growth: 0.0702 (active)
Locus YOR270C, strain vph1, hits give low values
  normalized growth: 0.127 (active)
Locus YOR290C, strain snf2, hits give low values
  normalized growth: 0.104 (active)
Locus YPL051W, strain arl3, hits give low values
  normalized growth: 0.0821 (active)
Locus YPL078C, strain atp4, hits give low values
  normalized growth: 0.216 (active)
Locus YPL106C, strain sse1, hits give low values
  normalized growth: 0.0967 (active)
Locus YPL240C, strain hsp82, hits give low values
  normalized growth: 0.0596 (active)
Locus YPL256C, strain CLN2, hits give low values
  normalized growth: 0.936

## O=C(CCCN1CCC(O)(c2cccc(C(F)(F)F)c2)CC1)c1ccc(F)cc1
Locus YAL013W, strain DEP1, hits give low values
  normalized growth: 0.832 (active)
[1]
  normalized growth: 1.01
[2]
  normalized growth: 0.974
[3]
  normalized growth: 0.851 (active)
[4]
  normalized growth: 1.03
Locus YGR078C, strain PAC10, hits give low values
  normalized growth: 0.985
Locus YMR307W, strain GAS1, hits give low values
  normalized growth: 0.818 (active)
Locus YNL153C, strain GIM3, hits give low values
  normalized growth: 0.961
[5]
  normalized growth: 1.05
[6]
  normalized growth: 1.13 [resistant] (active)
[7]
  normalized growth: 0.882 (active)
[8]
  normalized growth: 1.04

## CCNC(=O)N1CCN(CCCC(c2ccc(F)cc2)c2ccc(F)cc2)CC1
[1]
  normalized growth: 0.994
[2]
  normalized growth: 0.99
Locus YDR150W, strain NUM1, hits give low values
  normalized growth: 0.982
[3]
  normalized growth: 1.04
[4]
  normalized growth: 1
Locus YJR075W, strain HOC1, hits give low values
  normalized growth: 0.988
Locus YMR263W, strain SAP30, hits give low values
  normalized growth: 0.988
Locus YNL175C, strain NOP13, hits give low values
  normalized growth: 1.03
[5]
  normalized growth: 1.02
[6]
  normalized growth: 1.04
[7]
  normalized growth: 0.974
[8]
  normalized growth: 1
Locus YPL055C, strain LGE1, hits give low values
  normalized growth: 0.916

Reference: PubChem BioAssay AID1159580 (chemical genetic matrix, 2015)
